# Laboratory results: PubChem BioAssay (NCATS)
# A number with no mark means an inactive call. Results filed as inconclusive are left out. The source made the active and inactive calls. Unless noted, calls follow the shape of the dose curve; as a rule, active = well fitted curve in either direction with a large enough effect (not every such curve was filed as active); inconclusive = small, poorly fitted or top-dose-only effect, or another doubt; inactive = flat fitted curve, though single readings scatter.
# Experiments:
# [1] = target: Lysosomal acid glucosylceramidase (Homo sapiens) (UniProt P04062); assay: Glucocerebrosidase-p2 (AID 348; in the data active = potency below about 10 µM; also: potency is read from the fitted curve at half-maximal effect); conditions: purified GBA, blue fluorogenic substrate, 40 min
# Procedure, shortened: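 Normal human glucocerebrosidase (0.2 nM) with blue fluorogenic substrate (80 uM final) in citrate/phosphate pH 5.9 with 10mM sodium taurocholate, 0.01% tween-20; 40 min RT, NaOH/glycine stop; fluorescence Ex 365/Em 440; AC50 from a titration from 0.6 nM upwards.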
# [2] = AP1 Signaling Pathway (AID 357); conditions: ME-180 AP-1-bla reporter, EGF-induced, beta-lactamase ratio, 5 h; at 7.69 µM (top of the series) unless noted;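 also: ME-180 reporter cells stimulated with EGF at its EC50 level; % is scaled to controls: 0 for no effect and ±100 for the full control effect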
# Procedure, shortened: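 Beta-lactamase reporter under AP-1 response element, ME-180 background. Stimulus: EC50 EGF. Compound exposure 5 h, 37 °C. Detection: CCF4, 2.5 h RT, 460/530 nm. Values: AC50 from titration.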
# [3] = NFAT Signaling Pathway (AID 444); conditions: Jurkat NFAT-bla M1, carbachol, beta-lactamase ratio, 5 h; at 7.69 µM (top of the series) unless noted;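 also: carbachol stimulus at about its EC50 of 1 µM final; % is scaled to controls: 0 for no effect and ±100 for the full control effect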
# Procedure, shortened: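 Jurkat cells with NFAT-driven β-lactamase reporter and co-expressed M1 receptor, stimulated with carbachol (final 1 uM, ~EC50), compound titration, 5 h at 37 °C. CCF4 loaded 1 h at RT; 460/530 nm ratio gave %activity and AC50.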
# [4] = Stat Signaling Pathway (AID 446); conditions: ME-180 (cervical carcinoma) SIE beta-lactamase reporter, IL-6 stimulated, 5 h; at 7.69 µM (top of the series) unless noted;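 also: ME-180 cervical cancer cells given 40 pM IL-6 alongside compound; SIE-controlled beta-lactamase reporter measured as 460/530 nm FRET emission ratio; % is scaled to controls: 0 for no effect and ±100 for the full control effect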
# Procedure, shortened: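 Compound effects on IL-6-induced STAT reporter activity were measured in ME-180 cells. After overnight culture, cells were co-treated with 40 pM IL-6 for 5 hrs before beta-lactamase substrate loading at room temperature.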
# [5] = target: Glucocorticoid receptor (Homo sapiens) (UniProt P04150); assay: GR-GFP Redistribution (AID 450;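 active = compounds whose dose series gives a full or clear partial fitted curve of increased nuclear translocation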; also: potency is read from the fitted curve at half-maximal effect); conditions: U2OS GR-GFP nuclear translocation, laser cytometry, 2 h
# [6] = target: Glucocorticoid receptor (Homo sapiens) (UniProt P04150); assay: GR-EFC Redistribution (AID 451; calls by dose curve; also: potency is read from the fitted curve at half-maximal effect); conditions: CHO-K1 GR-EFC translocation, beta-gal luminescence, 2 h
# Procedure, shortened: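 CHO-K1 cells expressing nuclear EA and GR-ED fragments of b-gal; compounds titrated up to 46 uM final, 2 h at 37 C. GR nuclear translocation read as complemented b-gal luminescence after 1 h RT detection.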
# [7] = target: Mitogen-activated protein kinase 10 (Mus musculus) (UniProt Q61831); assay: JNK3 AlphaScreen Assay (AID 530); conditions: JNK3 lysate, c-Jun phosphorylation; series mostly up to 11.4 µM;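 also: kinase came from lysate of stimulated human HepG2 cells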; also: potency is read from the fitted curve at half-maximal effect;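 as to activity change, negative = inhibition: signal reports phosphorylation of biotinylated GST-cJun 1-79 at Ser73 with 10 µM ATP; % is scaled to controls: 0 for no effect and ±100 for the full control effect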
# Procedure, shortened: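 Activity was read by AlphaScreen after JNK3-containing HepG2 lysate (cytokine pre-activated) phosphorylated biotinylated GST-cJun with 10 uM ATP at room temperature. Phospho-Ser73 cJun antibody with Protein-A acceptor beads provided detection.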
# [8] = target: 3',5'-cyclic-AMP phosphodiesterase 4B (Homo sapiens) (UniProt Q07343); assay: qHTS Assay for Inhibitors of PDE-IV (AID 607; active = well fitted activation curve with a large enough effect in the main read-out, with a control signal flat, not every such curve was filed as active; also: % of control where 0% means no effect); conditions: HEK293 ACTOne CNG channel cells, membrane potential fluorescence; series mostly up to 22.9 µM
# Procedure, shortened: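 ACTOne HEK293 cells carry a modified cAMP-gated CNG channel and express endogenous PDE4; plated 1000 cells/well, compounds up to 22.9 uM final. Membrane-potential dye fluorescence (ex 535/em 590) was read; parental cells received 10 uM forskolin + 100 uM RO 20-1724.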
# Chain of 3',5'-cyclic-AMP phosphodiesterase 4B (Homo sapiens) (Q07343 whole entry, looked up): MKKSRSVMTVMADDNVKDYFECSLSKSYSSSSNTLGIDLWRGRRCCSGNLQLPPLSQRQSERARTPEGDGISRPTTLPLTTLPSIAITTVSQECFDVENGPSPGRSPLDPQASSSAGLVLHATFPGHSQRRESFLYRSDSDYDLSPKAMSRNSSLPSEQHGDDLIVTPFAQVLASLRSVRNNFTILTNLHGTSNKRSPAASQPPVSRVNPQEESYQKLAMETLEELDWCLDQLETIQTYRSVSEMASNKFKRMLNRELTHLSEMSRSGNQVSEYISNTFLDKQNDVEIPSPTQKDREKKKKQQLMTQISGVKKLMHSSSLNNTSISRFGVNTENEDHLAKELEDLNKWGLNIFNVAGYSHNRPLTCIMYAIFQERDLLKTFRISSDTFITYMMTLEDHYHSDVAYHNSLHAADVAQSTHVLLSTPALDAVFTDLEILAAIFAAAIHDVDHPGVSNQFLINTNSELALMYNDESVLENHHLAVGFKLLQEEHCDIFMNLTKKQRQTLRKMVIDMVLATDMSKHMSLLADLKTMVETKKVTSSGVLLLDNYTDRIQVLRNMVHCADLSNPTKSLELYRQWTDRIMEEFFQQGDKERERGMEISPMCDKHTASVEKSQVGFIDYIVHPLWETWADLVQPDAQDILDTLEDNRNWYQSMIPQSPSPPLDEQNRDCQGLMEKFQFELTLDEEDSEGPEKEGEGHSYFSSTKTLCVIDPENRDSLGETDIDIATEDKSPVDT
# Chain of Lysosomal acid glucosylceramidase (Homo sapiens) (P04062 whole entry, looked up): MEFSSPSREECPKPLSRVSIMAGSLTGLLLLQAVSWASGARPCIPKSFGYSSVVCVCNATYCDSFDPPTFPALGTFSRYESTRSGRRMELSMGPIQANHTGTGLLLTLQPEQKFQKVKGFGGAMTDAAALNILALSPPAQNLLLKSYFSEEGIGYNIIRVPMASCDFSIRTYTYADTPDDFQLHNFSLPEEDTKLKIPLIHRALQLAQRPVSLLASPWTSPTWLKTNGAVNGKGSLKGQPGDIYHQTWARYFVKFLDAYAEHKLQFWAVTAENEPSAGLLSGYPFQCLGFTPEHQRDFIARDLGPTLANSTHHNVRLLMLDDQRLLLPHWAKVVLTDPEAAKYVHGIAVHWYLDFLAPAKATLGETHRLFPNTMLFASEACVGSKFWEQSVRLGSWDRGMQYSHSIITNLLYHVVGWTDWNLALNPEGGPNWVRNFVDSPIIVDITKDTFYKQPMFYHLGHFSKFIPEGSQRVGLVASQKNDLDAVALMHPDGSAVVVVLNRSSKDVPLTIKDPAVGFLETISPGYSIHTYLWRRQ
# Chain of Glucocorticoid receptor (Homo sapiens) (P04150 whole entry, looked up, the tested form may be a part): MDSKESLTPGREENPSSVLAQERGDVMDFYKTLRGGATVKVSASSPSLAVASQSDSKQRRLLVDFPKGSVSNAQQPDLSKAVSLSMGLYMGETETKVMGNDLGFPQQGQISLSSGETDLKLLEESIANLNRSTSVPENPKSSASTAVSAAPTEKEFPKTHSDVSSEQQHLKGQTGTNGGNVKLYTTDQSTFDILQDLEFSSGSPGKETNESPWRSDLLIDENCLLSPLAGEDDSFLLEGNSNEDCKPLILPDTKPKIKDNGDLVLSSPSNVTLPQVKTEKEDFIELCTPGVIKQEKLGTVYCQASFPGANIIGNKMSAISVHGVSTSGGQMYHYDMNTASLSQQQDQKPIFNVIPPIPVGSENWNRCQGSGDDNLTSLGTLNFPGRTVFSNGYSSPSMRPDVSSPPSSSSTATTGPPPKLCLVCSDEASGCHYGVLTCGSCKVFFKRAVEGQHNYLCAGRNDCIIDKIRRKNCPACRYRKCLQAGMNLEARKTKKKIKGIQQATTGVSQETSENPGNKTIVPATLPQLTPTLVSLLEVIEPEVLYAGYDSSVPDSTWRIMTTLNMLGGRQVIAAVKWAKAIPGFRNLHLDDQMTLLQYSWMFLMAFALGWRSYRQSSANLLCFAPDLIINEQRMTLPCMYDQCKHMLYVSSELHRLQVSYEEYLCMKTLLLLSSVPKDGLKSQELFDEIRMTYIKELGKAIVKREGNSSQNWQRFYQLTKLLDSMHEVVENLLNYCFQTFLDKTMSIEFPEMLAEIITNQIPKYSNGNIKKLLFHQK
Compound,Potency [1],"activity change, negative = inhibition [2]","activity change, negative = inhibition [3]","activity, negative = inhibition [4]",Potency [5],Potency [6],Potency [7],Potency [8]
Cc1nc([N+](=O)[O-])cn1-c1nc2ccccn2c1[N+](=O)[O-],> 11.4 µM,2.55%,-3.74%,4.02%,> 46 µM,> 9.22 µM,inactive,inactive
C[C@@H](CCC[C@@H]1SC[C@H]2NC(=O)N[C@H]12)C(=O)O,> 11.4 µM,-0.543%,-21.7%,-4.44%,> 46 µM,> 9.22 µM,0.0316 µM (active),inactive
NCCSc1nc(-c2ccccc2)c(-c2ccccc2)o1,> 11.4 µM,2.27%,-4.41%,-3.16%,> 46 µM,> 9.22 µM,inactive,inactive
CCCNc1ncnc2[nH]ncc12,> 11.4 µM,-4.57%,5.61%,-1.7%,> 46 µM,> 9.22 µM,inactive,inactive
Cc1cc2cc3c(=O)[nH]c(=O)[nH]c3nc2cc1C,> 11.4 µM,-6.37%,11.7%,-6.9%,> 46 µM,> 9.22 µM,inactive,inactive
N#CC(=NCCO)C1=C(O)c2ccccc2C1=O,> 11.4 µM,-1.5%,17.6%,10.7%,> 46 µM,> 9.22 µM,inactive,inactive
O=C(O)CNC(=O)[C@H]1NC(C(F)(F)F)(C(F)(F)F)OC1(C(F)(F)F)C(F)(F)F,> 11.4 µM,-4.91%,10.9%,-14.7%,> 46 µM,> 9.22 µM,inactive,inactive
O=C1c2ccccc2[C@@H]([C@@H]2c3ccccc3C(=O)c3cc(Br)ccc32)c2ccc(Br)cc21,> 11.4 µM,-5.16%,-5.27%,8.23%,> 46 µM,> 9.22 µM,inactive,inactive
COc1cccc(CSCC(=O)O)c1,> 11.4 µM,-5.92%,6.63%,6.95%,> 46 µM,> 9.22 µM,inactive,inactive
Cc1ccc(S(=O)(=O)OCC(=O)O)cc1,> 11.4 µM,2.36%,4.54%,5.39%,> 46 µM,> 9.22 µM,inactive,inactive
O=C(O)[C@@H]1[C@@H]2O[C@H]([C@@H](Br)[C@H]2Br)[C@H]1C(=O)O,> 11.4 µM,7.44%,2.42%,-2.12%,> 46 µM,> 9.22 µM,inactive,inactive
NC(=O)/N=C(\N)NC(=O)c1ccccc1,> 11.4 µM,-2.56%,8.99%,2.37%,> 46 µM,> 9.22 µM,inactive,inactive
CC(=O)Nc1ccc(-c2cc(C(=O)O)c3cc4ccccc4cc3n2)cc1,> 11.4 µM,7.67%,5.02%,-2.25%,> 46 µM,> 9.22 µM,inactive,inactive
CC(C)=CCNc1ncnc2nc[nH]c12,> 11.4 µM,3.85%,6.81%,5.75%,> 46 µM,> 9.22 µM,inactive,inactive
CC1(C)[C@@H](CC(=O)O)CCC[C@@H]1CC(=O)O,> 11.4 µM,2.47%,5.58%,1.3%,> 46 µM,> 9.22 µM,inactive,inactive
Cc1ccc(CCCC(=O)O)cc1C,> 11.4 µM,2.32%,9.24%,3.42%,> 46 µM,> 9.22 µM,inactive,inactive
O=C(O)c1ccccc1-c1ccccc1C(=O)c1ccccc1,> 11.4 µM,6.33%,5.49%,2.8%,> 46 µM,> 9.22 µM,inactive,inactive
